Results reported in PubChem BioAssay.
Active and inactive are the calls of the source. Unless noted, how the calls were made is not given here.

Tests used:
[1] = resazurin metabolic signal in HepG2 cells – cell-based, resazurin fluorescence, 24 h, PK04 Diversity Set, profiling panel (AID 1172); conditions: HepG2 viability, higher = more signal
[2] = budding yeast growth changes without added modifier – OD600, strain BY4716, 24 h, basal condition, primary screen (AID 1173); conditions: S. cerevisiae BY4716 growth, OD600, 24 h; higher = more signal, called active from +8 up or from −8 down
[3] = viability profiling in MM1S myeloma cells – cell-based, resazurin fluorescence, basal, 24 h, PK04 Diversity Set, profiling panel (AID 1174); conditions: higher = more signal, called active from +8 up or from −8 down;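 further: MM1S multiple myeloma cell line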
[4] = molecular target: Dihydroorotate dehydrogenase (quinone), mitochondrial (Plasmodium falciparum (isolate 3D7)) (UniProt Q08210); assay: inhibition of P. falciparum DHODH – biochemical, C-terminal His tag, absorbance 600 nm, primary screen (AID 1175); conditions: PfDHODH enzyme, DCIP absorbance 600 nm; higher = more signal, called active from +8 up or from −8 down;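 further: recombinant parasite enzyme with a five histidine tag at its C terminus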
[5] = inhibition of PAO1 biofilm formation – strain PAO1, LB-PBS medium, absorbance 600 nm, primary screen (AID 1176); conditions: P. aeruginosa PAO1 growth/biofilm, A600, 12 h; higher = more signal
[6] = growth modulation of vineyard yeast isolate – strain RM11-1a, OD600, basal, 24 h, primary screen (AID 1177);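 further: cultures grown under basal conditions with no added stressor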; conditions: S. cerevisiae RM11-1a growth, OD600, 24 h; higher = more signal, called active from +8 up or from −8 down
[7] = growth of efflux-deficient E. coli DRC39 – strain DRC39, OD650, 24 h, E. coli filamentation inducers, primary screen (AID 1178);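 further: growth measured as culture turbidity by optical density at 650 nm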; conditions: E. coli DRC39 acrAB, higher = more signal, called active from +8 up or from −8 down
[8] = growth of efflux-deficient E. coli DRC39 – strain DRC39, OD650, 48 h, E. coli filamentation inducers, primary screen (AID 1179);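 further: screen aims at cell division blockers that make cells filament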; conditions: E. coli DRC39 delta-acrAB growth, higher = more signal, called active from +8 up or from −8 down
[9] = viability profiling in RPMI8226 myeloma cells – cell-based, resazurin fluorescence, basal, 24 h, PK04 Diversity Set, profiling panel (AID 1180); conditions: higher = more signal;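 further: RPMI8826 multiple myeloma cell line at 5000 cells per well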
[10] = molecular target: E3 ubiquitin-protein ligase XIAP (Homo sapiens) (UniProt P98170); assay: small molecules binding XIAP protein – biophysical, small-molecule microarray, fluorescence 635 nm, primary screen (AID 1181); conditions: higher = more signal;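 further: score merges 667 nm emission and signal to noise over triplicate slides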
[11] = system: XIP peptide (Xip251-270) binding; assay: XIP fragment 251-270 binding compounds – biochemical, small-molecule microarray, fluorescence 635/667 nm, 0.1 µg/mL protein, primary screen (AID 1182); conditions: fluorescent protein binding, 635 nm, higher = more signal, called active from +8 up or from −8 down
[12] = system: XIP peptide (Xip251-270); assay: compounds binding XIP fragment 251-270 – biochemical, small-molecule microarray, fluorescence 635/667 nm, 0.5 µg/mL protein, primary screen (AID 1183); conditions: fluorescence 635 nm, higher = more signal
[13] = blood-stage malaria parasite viability loss – strain 3D7, DAPI fluorescence, 100 nL, primary screen (AID 1184);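 further: parasites grown inside human red blood cells in medium with human serum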; conditions: P. falciparum 3D7 growth, 3 d, higher = more signal
[14] = molecular target: Homeobox protein Hox-A13 (Mus musculus) (UniProt Q62424); assay: disruptors of Hoxa13 oligonucleotide interaction – biochemical, fluorescence polarization, labeled oligonucleotide, primary screen (AID 1185); conditions: Hoxa13:DNA binding, 15 min, higher = more signal, called active from +8 up or from −8 down
[15] = blockers of DNA damage checkpoint Chk1 activation – imaging, HeLa, hydroxyurea, phospho-Chk1 antibody, percent positive cells, primary screen (AID 1186); conditions: hydroxyurea-induced phospho-Chk1 immunofluorescence imaging, higher = more signal
[16] = blockers of DNA damage checkpoint Chk1 activation – imaging, HeLa, hydroxyurea, phospho-Chk1 nuclear intensity, primary screen (AID 1187); conditions: hydroxyurea-induced phospho-Chk1 immunofluorescence imaging, higher = more signal

Sequence of Dihydroorotate dehydrogenase (quinone), mitochondrial (Plasmodium falciparum (isolate 3D7)) (Q08210 whole entry, looked up): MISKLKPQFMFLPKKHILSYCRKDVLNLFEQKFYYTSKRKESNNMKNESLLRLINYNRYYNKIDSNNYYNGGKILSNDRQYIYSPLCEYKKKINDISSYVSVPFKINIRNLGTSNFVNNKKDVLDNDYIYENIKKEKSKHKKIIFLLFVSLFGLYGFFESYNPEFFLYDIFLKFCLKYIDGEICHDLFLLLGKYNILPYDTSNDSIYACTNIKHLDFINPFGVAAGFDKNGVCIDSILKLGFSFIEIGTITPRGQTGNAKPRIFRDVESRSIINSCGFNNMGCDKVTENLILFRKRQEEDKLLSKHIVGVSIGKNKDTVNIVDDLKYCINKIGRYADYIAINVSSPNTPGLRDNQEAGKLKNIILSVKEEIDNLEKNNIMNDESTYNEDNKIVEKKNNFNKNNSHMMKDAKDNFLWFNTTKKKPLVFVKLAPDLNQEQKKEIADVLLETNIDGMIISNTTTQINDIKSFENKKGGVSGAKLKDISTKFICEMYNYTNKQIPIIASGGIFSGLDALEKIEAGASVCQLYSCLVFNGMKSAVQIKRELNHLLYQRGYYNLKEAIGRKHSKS
Sequence of E3 ubiquitin-protein ligase XIAP (Homo sapiens) (P98170 whole entry, looked up, the tested form may be a part): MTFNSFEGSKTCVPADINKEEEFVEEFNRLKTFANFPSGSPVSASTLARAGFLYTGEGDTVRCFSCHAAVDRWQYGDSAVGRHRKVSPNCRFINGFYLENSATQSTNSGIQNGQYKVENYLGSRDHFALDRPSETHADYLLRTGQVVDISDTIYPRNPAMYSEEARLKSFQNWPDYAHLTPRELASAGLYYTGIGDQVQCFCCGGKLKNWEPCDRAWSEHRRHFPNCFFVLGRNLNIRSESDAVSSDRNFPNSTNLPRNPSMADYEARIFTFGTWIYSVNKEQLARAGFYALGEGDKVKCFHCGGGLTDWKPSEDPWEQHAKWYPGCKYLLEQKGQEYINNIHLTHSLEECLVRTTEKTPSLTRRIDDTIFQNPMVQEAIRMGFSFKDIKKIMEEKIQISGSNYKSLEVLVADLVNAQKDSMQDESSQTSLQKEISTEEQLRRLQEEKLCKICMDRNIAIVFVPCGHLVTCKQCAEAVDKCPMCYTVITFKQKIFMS
Sequence of Homeobox protein Hox-A13 (Mus musculus) (Q62424 whole entry, looked up): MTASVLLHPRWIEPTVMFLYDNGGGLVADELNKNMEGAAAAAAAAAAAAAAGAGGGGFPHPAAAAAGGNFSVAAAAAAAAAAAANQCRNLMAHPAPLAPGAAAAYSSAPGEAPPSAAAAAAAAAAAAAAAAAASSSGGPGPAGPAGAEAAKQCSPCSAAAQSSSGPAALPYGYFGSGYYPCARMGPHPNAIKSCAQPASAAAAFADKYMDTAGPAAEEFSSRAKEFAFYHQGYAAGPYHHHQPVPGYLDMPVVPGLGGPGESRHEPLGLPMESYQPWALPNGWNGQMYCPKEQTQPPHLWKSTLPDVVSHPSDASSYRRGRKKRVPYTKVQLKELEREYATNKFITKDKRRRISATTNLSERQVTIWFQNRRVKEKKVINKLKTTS

Compound | z-score [1] | z-score [2] | z-score [3] | composite z-score [4] | z-score [5] | z-score [6] | z-score [7] | z-score [8] | z-score [9] | composite z-score [10] | composite z-score [11] | composite z-score [12] | z-score [13] | z-score [14] | z-score [15] | z-score [16]
NCCCCCCNC(=O)[C@H]1C[C@H]2C(=O)N[C@@H](Cc3ccccc3)C(=O)N2[C@H]1c1cccc(OCCO)c1 | -2.77 | -0.669 (inactive) | 1.51 (inactive) | 1.18 (inactive) | -0.627 (inactive) | 0.262 (inactive) | 0.968 (inactive) | 0.846 (inactive) | 1.06 | 0.081 | 1.16 (inactive) | 0.834 | -0.516 | -3.36 (inactive) | -0.182 (inactive) | -0.25 (inactive)
CC[C@@H]1C=C(C(=O)O)[C@H](c2ccc(C)cc2)N1S(=O)(=O)c1ccc(C)cc1 | 0.675 | 0.174 (inactive) | 0.0178 (inactive) | -1.85 (inactive) | -0.433 (inactive) | -0.66 (inactive) | -0.303 (inactive) | 0.637 (inactive) | -0.0794 | 0.0701 | -0.143 (inactive) | 0.468 | 1.14 | -1.69 (inactive) | 0.723 (inactive) | 0.909 (inactive)
[N-]=[N+]=Nc1ccccc1C[C@]1(C(=O)NCc2ccccc2)N=C(c2ccc(OCCCO)cc2)O[C@H]1c1ccccc1N=[N+]=[N-] | -1.17 | 0.371 (inactive) | -3.49 (inactive) | 0.535 (inactive) | 1.13 (inactive) | 0.879 (inactive) | -0.377 (inactive) | -0.0802 (inactive) | -2.83 | 0.0097 | -0.12 (inactive) | 0.681 | -2.32 | 0.69 (inactive) | -0.231 (inactive) | -0.741 (inactive)
CN(C)CCCCCCNC(=O)[C@@H]1C[C@@H]2C(=O)N[C@@H](CCCC[N+](C)(C)C)C(=O)N2[C@@H]1c1ccc(O)cc1 | -0.916 | -0.661 (inactive) | -1.07 (inactive) | -1.06 (inactive) | -0.0212 (inactive) | -0.0569 (inactive) | 0.301 (inactive) | 0.575 (inactive) | -0.746 | 0.0785 | 0.759 (inactive) | 0.146 | 1.99 | -1.64 (inactive) | 0.702 (inactive) | 0.0464 (inactive)
C#CCOc1ccc(C[C@@H](C(=O)OC)N(CC#C)[C@@H](/C=C/C2CC2)[C@H](O)Cc2ccccc2)cc1 | 0.288 | 1.03 (inactive) | 0.232 (inactive) | 0.567 (inactive) | -0.271 (inactive) | 1.45 (inactive) | -0.741 (inactive) | -0.528 (inactive) | 0.318 | 0.157 | -0.365 (inactive) | -0.119 | -1.21 | -3.88 (inactive) | -0.146 (inactive) | -0.432 (inactive)
CCOC(=O)C[C@H]1[C@H](OC(=O)c2ccc(-c3ccccc3)cc2)[C@@H](NC(=O)c2ccccc2)c2cc(OCCCO)ccc2N1C(=O)Cc1ccc(OC)cc1 | -0.161 | 0.742 (inactive) | 0.393 (inactive) | 0.593 (inactive) | 0.845 (inactive) | 1.47 (inactive) | 0.835 (inactive) | 0.451 (inactive) | -0.041 | -0.0936 | -0.11 (inactive) | -0.664 | -1.09 | -1.36 (inactive) | -0.0036 (inactive) | 0.16 (inactive)
COC(=O)C(CC#Cc1ccc2c(c1)[C@]1(C(=O)N2)[C@H](c2ccc(O)cc2)N2[C@H](c3ccccc3)[C@H](c3ccccc3)OC(=O)[C@H]2[C@@H]1C(=O)N1CCN(c2ncccn2)CC1)C(=O)OC | -0.0862 | 0.238 (inactive) | -1.02 (inactive) | 0.0817 (inactive) | 0.847 (inactive) | 0.849 (inactive) | 0.551 (inactive) | 0.769 (inactive) | -3.92 | -0.0668 | 0.655 (inactive) | 0.826 | -2.26 | -1.65 (inactive) | -0.231 (inactive) | -0.514 (inactive)
CN(C)C(=O)[C@]1(Cc2ccccc2)N=C(c2ccc(OCCCO)cc2)O[C@@H]1c1ccccc1N=[N+]=[N-] | -0.274 | -1.43 (inactive) | -2.64 (inactive) | 0.9 (inactive) | -0.0837 (inactive) | 1.29 (inactive) | 0.349 (inactive) | 0.908 (inactive) | -2.58 | 0.237 | 0.79 (inactive) | 0.708 | -2.31 | -5.85 (inactive) | -0.366 (inactive) | -0.903 (inactive)
CN1C(=O)C2C=CC(C(O)c3ccc(F)cc3)N(N(c3ccccc3)c3ccccc3)C2C1=O (centres undefined) | -0.898 | 0.41 (inactive) | -0.957 (inactive) | -0.0882 (inactive) | 1.14 (inactive) | 0.242 (inactive) | -0.513 (inactive) | -0.26 (inactive) | -1.36 | 0.499 | -0.0116 (inactive) | -0.0807 | 0.988 | -3.45 (inactive) | 1.17 (inactive) | 0.568 (inactive)
